Assay results: PubChem BioAssay
Values joined by “and” are separate entries in the source; they are usually repeats but may differ in a detail not shown here. Identical values can stand only once. Active and inactive are the calls of the source.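 Rule for the calls, unless noted: active = compound whose remaining NAD level is above about 45 nM (limit read from the data); inactive = the rest.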

Test system: not listed separately
Assay: MELAS cybrid and Rieske KO viability enhancers – cell-based, MELAS cybrids, Rieske KO mouse fibroblasts, CellTiter-Glo, primary screen (AID 1508586;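 active = mean z-score across replicates of 1.96 or higher in either the MELAS or the Rieske mutant cell line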;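 note: z relative to plate mean and SD of compound and empty wells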)
Settings: MELAS cybrid survival, low glucose, CellTiter-Glo 48 h; stronger effect = higher value

| Structure (SMILES) | z-score |
| --- | --- |
| CC(=O)[C@H]1CC[C@H]2[C@@H]3CCC4=CC(=O)CC[C@]4(C)[C@H]3CC[C@]12C | -0.398 (inactive) and 0.245 (inactive) |
| CCC[C@@H]1C[C@@H](C(=O)N[C@@H]([C@H]2O[C@H](SC)[C@H](O)[C@@H](O)[C@H]2O)[C@@H](C)O)N(C)C1 | 0.52 (inactive) and 0.4 (inactive) |
| COc1ccc([C@@H]2CC(=O)c3c(O)cc(O[C@@H]4O[C@H](CO[C@@H]5O[C@@H](C)[C@H](O)[C@@H](O)[C@H]5O)[C@@H](O)[C@H](O)[C@H]4O)cc3O2)cc1O | -0.52 (inactive) |
| COc1ccc(-c2cc(=O)c3c(O)cc(O[C@@H]4O[C@H](CO[C@@H]5O[C@@H](C)[C@H](O)[C@@H](O)[C@H]5O)[C@@H](O)[C@H](O)[C@H]4O)cc3o2)cc1O | 0.526 (inactive) |
| N=c1ccn2c(n1)O[C@H]1[C@H](O)[C@@H](CO)O[C@H]12 | -0.885 (inactive) |
| C[C@H](CCC(=O)O)[C@H]1CC[C@H]2[C@@H]3[C@H](O)C[C@@H]4C[C@H](O)CC[C@]4(C)[C@H]3CC[C@]12C | 0.377 (inactive) |

Same assay, conditions: Rieske KO mouse fibroblast survival, low glucose, CellTiter-Glo 72 h

| Structure (SMILES) | z-score |
| --- | --- |
| C[C@@H]1[C@H](O)[C@@H](C)/C=C/C=C/C=C/C=C/C=C/C=C/C=C/[C@H](O[C@@H]2O[C@H](C)[C@@H](O)[C@H](N)[C@@H]2O)C[C@@H]2O[C@](O)(C[C@@H](O)C[C@@H](O)[C@H](O)CC[C@@H](O)C[C@@H](O)CC(=O)O[C@H]1C)C[C@H](O)[C@H]2C(=O)O | -0.728 |
| CC[C@@]1(O)C[C@H](O[C@H]2C[C@H](N(C)C)[C@H](O[C@H]3C[C@H](O)[C@H](O[C@H]4CCC(=O)[C@H](C)O4)[C@H](C)O3)[C@H](C)O2)c2c(cc3c(c2O)C(=O)c2c(O)cccc2C3=O)[C@H]1C(=O)OC | 2.56 |
| C[C@H]1O[C@@H](O[C@H]2[C@@H](O)C[C@H](O[C@H]3[C@@H](O)C[C@H](O[C@H]4CC[C@@]5(C)[C@H](CC[C@@H]6[C@@H]5C[C@@H](O)[C@]5(C)[C@@H](C7=CC(=O)OC7)CC[C@]65O)C4)O[C@@H]3C)O[C@@H]2C)C[C@H](O)[C@@H]1O | 0.0199 |
| CCC[C@@H]1C[C@@H](C(=O)N[C@@H]([C@H]2O[C@H](SC)[C@H](O)[C@@H](O)[C@H]2O)[C@H](C)Cl)N(C)C1 | -0.0935 and -0.00307 |
| C[C@H]1C[C@H]2[C@@H]3CCC4=CC(=O)C=C[C@]4(C)[C@@]3(F)[C@@H](O)C[C@]2(C)[C@@]1(O)C(=O)CO | -0.299 |
| CC(C)C[C@H]1C(=O)N2CCC[C@H]2[C@]2(O)O[C@](NC(=O)[C@@H]3C=C4c5cccc6[nH]c(Br)c(c56)C[C@H]4N(C)C3)(C(C)C)C(=O)N12 | -0.261 |
| CC(=O)[C@H]1CC[C@H]2[C@@H]3CCC4=CC(=O)CC[C@]4(C)[C@H]3CC[C@]12C | -0.301 and 1.24 |
| CCC[C@@H]1C[C@@H](C(=O)N[C@@H]([C@H]2O[C@H](SC)[C@H](O)[C@@H](O)[C@H]2O)[C@@H](C)O)N(C)C1 | -0.069 and -0.671 |
| COc1ccc([C@@H]2CC(=O)c3c(O)cc(O[C@@H]4O[C@H](CO[C@@H]5O[C@@H](C)[C@H](O)[C@@H](O)[C@H]5O)[C@@H](O)[C@H](O)[C@H]4O)cc3O2)cc1O | -0.165 |
| COc1ccc(-c2cc(=O)c3c(O)cc(O[C@@H]4O[C@H](CO[C@@H]5O[C@@H](C)[C@H](O)[C@@H](O)[C@H]5O)[C@@H](O)[C@H](O)[C@H]4O)cc3o2)cc1O | 0.0112 |
| N=c1ccn2c(n1)O[C@H]1[C@H](O)[C@@H](CO)O[C@H]12 | -0.24 |
| C[C@H](CCC(=O)O)[C@H]1CC[C@H]2[C@@H]3[C@H](O)C[C@@H]4C[C@H](O)CC[C@]4(C)[C@H]3CC[C@]12C | -0.0721 |

Target: NAD(+) hydrolase SARM1 (Homo sapiens) (UniProt Q6SZW1)
Assay: blocking NAD cleavage by SARM1 SAM-TIR – cell lysate, NAD-Glo luminescence (AID 1508614);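 note: higher remaining NAD means stronger inhibition of SARM1 NADase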
Settings: SAM-TIR HEK293T lysate NADase, at 1 µM, stronger effect = higher value

Chain of NAD(+) hydrolase SARM1 (Homo sapiens) (Q6SZW1 whole entry, looked up): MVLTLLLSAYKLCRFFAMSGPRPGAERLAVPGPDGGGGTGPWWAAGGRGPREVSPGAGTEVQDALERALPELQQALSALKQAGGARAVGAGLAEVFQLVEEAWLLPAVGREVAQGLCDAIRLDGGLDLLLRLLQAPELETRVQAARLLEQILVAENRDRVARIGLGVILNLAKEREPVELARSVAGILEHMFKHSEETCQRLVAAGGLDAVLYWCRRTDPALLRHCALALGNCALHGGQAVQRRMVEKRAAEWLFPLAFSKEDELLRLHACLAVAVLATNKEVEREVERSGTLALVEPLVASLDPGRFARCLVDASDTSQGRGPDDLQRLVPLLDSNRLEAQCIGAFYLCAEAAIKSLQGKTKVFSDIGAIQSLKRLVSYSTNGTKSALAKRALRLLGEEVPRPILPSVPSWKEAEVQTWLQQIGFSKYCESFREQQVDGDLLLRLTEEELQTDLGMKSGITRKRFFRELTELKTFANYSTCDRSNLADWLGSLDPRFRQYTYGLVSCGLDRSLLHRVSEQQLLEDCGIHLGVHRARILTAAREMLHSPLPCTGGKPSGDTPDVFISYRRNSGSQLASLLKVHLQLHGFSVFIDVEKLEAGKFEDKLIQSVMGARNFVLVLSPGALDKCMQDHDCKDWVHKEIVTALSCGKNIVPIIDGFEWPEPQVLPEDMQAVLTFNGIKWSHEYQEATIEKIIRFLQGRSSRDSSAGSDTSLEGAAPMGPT

| Structure (SMILES) | remaining NAD |
| --- | --- |
| CCC(=O)NCC[C@@H]1CCc2ccc3c(c21)CCO3 | 10 nM (inactive) |
| C[C@@H]1[C@H](O)[C@@H](C)/C=C/C=C/C=C/C=C/C=C/C=C/C=C/[C@H](O[C@@H]2O[C@H](C)[C@@H](O)[C@H](N)[C@@H]2O)C[C@@H]2O[C@](O)(C[C@@H](O)C[C@@H](O)[C@H](O)CC[C@@H](O)C[C@@H](O)CC(=O)O[C@H]1C)C[C@H](O)[C@H]2C(=O)O | 10 nM (inactive) |
| CC(C)(S)[C@@H](N)C(=O)O | 10 nM (inactive) |
| CC1(C)[C@@H](O)CC[C@]2(C)[C@H]3C(=O)C=C4[C@@H]5C[C@@](C)(C(=O)O)CC[C@]5(C)CC[C@@]4(C)[C@]3(C)CC[C@@H]12 | 10 nM (inactive) |
| CN[C@H](CC(C)C)C(=O)N[C@H]1C(=O)N[C@@H](CC(N)=O)C(=O)N[C@H]2C(=O)N[C@H]3C(=O)N[C@H](C(=O)N[C@H](C(=O)O)c4cc(O)cc(O)c4-c4cc3ccc4O)[C@H](O)c3ccc(c(Cl)c3)Oc3cc2cc(c3O[C@@H]2O[C@H](CO)[C@@H](O)[C@H](O)[C@H]2O[C@H]2C[C@](C)(N)[C@H](O)[C@H](C)O2)Oc2ccc(cc2Cl)[C@H]1O | 10 nM (inactive) |
| COc1cc([C@@H]2c3cc4c(cc3[C@@H](O[C@@H]3O[C@@H]5CO[C@@H](c6cccs6)O[C@H]5[C@H](O)[C@H]3O)[C@H]3COC(=O)[C@H]23)OCO4)cc(OC)c1O | 10 nM (inactive) |
| C[C@H]1O[C@@H](O[C@H]2[C@@H](O)C[C@H](O[C@H]3[C@@H](O)C[C@H](O[C@H]4CC[C@@]5(C)[C@H](CC[C@@H]6[C@@H]5C[C@@H](O)[C@]5(C)[C@@H](C7=CC(=O)OC7)CC[C@]65O)C4)O[C@@H]3C)O[C@@H]2C)C[C@H](O)[C@@H]1O | 10 nM (inactive) |
| CCC[C@@H]1C[C@@H](C(=O)N[C@@H]([C@H]2O[C@H](SC)[C@H](O)[C@@H](O)[C@H]2O)[C@H](C)Cl)N(C)C1 | 10 nM (inactive) |
| C[C@H]1C[C@H]2[C@@H]3CCC4=CC(=O)C=C[C@]4(C)[C@@]3(F)[C@@H](O)C[C@]2(C)[C@@]1(O)C(=O)CO | 10 nM (inactive) |
| CC(C)C[C@H]1C(=O)N2CCC[C@H]2[C@]2(O)O[C@](NC(=O)[C@@H]3C=C4c5cccc6[nH]c(Br)c(c56)C[C@H]4N(C)C3)(C(C)C)C(=O)N12 | 10 nM (inactive) |
| CC(=O)[C@H]1CC[C@H]2[C@@H]3CCC4=CC(=O)CC[C@]4(C)[C@H]3CC[C@]12C | 10 nM (inactive) |
| CCC[C@@H]1C[C@@H](C(=O)N[C@@H]([C@H]2O[C@H](SC)[C@H](O)[C@@H](O)[C@H]2O)[C@@H](C)O)N(C)C1 | 10 nM (inactive) |
| COc1ccc(-c2cc(=O)c3c(O)cc(O[C@@H]4O[C@H](CO[C@@H]5O[C@@H](C)[C@H](O)[C@@H](O)[C@H]5O)[C@@H](O)[C@H](O)[C@H]4O)cc3o2)cc1O | 10 nM (inactive) |
| O=C1c2c(O)cccc2[C@H]([C@@H]2O[C@H](CO)[C@@H](O)[C@H](O)[C@H]2O)c2cc(CO)cc(O)c21 | 10 nM (inactive) |
| N=c1ccn2c(n1)O[C@H]1[C@H](O)[C@@H](CO)O[C@H]12 | 10 nM (inactive) |
| COc1cc(NS(C)(=O)=O)ccc1Nc1c2ccccc2nc2ccccc12 | 10 nM (inactive) |
| C[C@H](CCC(=O)O)[C@H]1CC[C@H]2[C@@H]3[C@H](O)C[C@@H]4C[C@H](O)CC[C@]4(C)[C@H]3CC[C@]12C | 10 nM (inactive) |
